A number with no mark means an inactive call.

The first experiment deals with NADPH oxidase 2 (Homo sapiens) (UniProt P04839). Nature of the experiment: compounds shifting NOX2 Amplex Red fluorescence – cell-based, HEK293-NOX2, PMA-stimulated, NOX inhibitor project, primary screen (AID 1159). Also: test concentration not given here. The settings on record: 45 min, higher = more signal, called active from +8 up or from −8 down.
Chain of NADPH oxidase 2 (Homo sapiens) (P04839 whole entry, looked up): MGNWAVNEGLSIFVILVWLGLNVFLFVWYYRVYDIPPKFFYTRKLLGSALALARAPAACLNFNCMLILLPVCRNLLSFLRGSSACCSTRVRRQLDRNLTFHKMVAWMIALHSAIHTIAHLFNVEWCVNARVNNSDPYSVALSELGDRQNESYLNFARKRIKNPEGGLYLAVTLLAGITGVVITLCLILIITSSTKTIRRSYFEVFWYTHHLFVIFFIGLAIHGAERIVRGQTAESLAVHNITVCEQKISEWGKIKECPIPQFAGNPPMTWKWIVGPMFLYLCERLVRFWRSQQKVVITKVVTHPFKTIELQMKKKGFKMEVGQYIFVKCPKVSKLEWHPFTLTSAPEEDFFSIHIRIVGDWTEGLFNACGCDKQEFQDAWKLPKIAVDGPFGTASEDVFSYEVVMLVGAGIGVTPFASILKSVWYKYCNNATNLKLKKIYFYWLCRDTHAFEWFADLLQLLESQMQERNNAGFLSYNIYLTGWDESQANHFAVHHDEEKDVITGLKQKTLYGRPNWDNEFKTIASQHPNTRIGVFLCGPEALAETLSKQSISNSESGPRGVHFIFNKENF
With `CCCC[C@@H](O)C1=C(COc2ccccc2)C[C@H]2C(=O)N(Cc3ccccc3)C(=O)[C@H]2[C@H]1CO`, the z-score is -0.77.
For the compound `COC(=O)C1(CC(C)C)C=C2C(=C(c3ccccc3)C(=O)C2C)CN1` (stereo unspecified), the z-score was -0.00718.
The same measure, in the same setting: under `COc1ccc(CCNC(=O)[C@@]2(c3ccc([N+](=O)[O-])cc3)CC(=O)N(C3CCCCC3)[C@@H]2c2ccc(CO)cc2)cc1` stands -1.05; under `COCCCNC(=O)[C@@]1(Sc2ccc(C)cc2)CC(=O)N(C2Cc3ccccc3C2)[C@@H]1c1ccc(CO)cc1`, 0.00261.
Consider `CS(=O)(=O)CCOC(=O)C1=CC(c2ccc(CO)cc2)=CC(C2CC2)N(Cc2sc3ccccc3c2Cl)C=C1C(=O)OCCS(C)(=O)=O` (stereo unspecified), for which the z-score is 0.932.
The same measure, in the same setting: under `C=CCOC(=O)[C@@H]1[C@H]2C(=O)O[C@H](c3ccccc3)[C@H](c3ccccc3)N2[C@H](c2ccc(OCCOC(=O)[C@@H]3C[C@@H]4C(=O)N[C@@H](CCCC[N+](C)(C)C)C(=O)N4[C@@H]3c3ccc(O)cc3)cc2)[C@@]12C(=O)Nc1ccc(I)cc12` stands 2.43; under `OCCCC1=CC(c2ccc(CN3CCCC3)cc2)N(Cc2cc3c(cc2Br)OCO3)CC1` (stereo unspecified), -3.1.
For the compound `CC(c1ccccc1)C(O)C1C=CC2C(=O)N(C)C(=O)C2N1Nc1ccccc1` (stereo unspecified), the z-score was -1.51.
For the compound `CC(C)N1C(=O)C[C@@](C(=O)O)(c2ccc([N+](=O)[O-])cc2)[C@H]1c1ccc(CO)cc1`, the z-score was -2.39.
For the compound `CCCC#C[Si](O[C@H](CC)c1cn([C@H](C)c2ccccc2)nn1)(C(C)C)C(C)C`, the z-score was 0.177.

The next experiment deals with NADPH oxidase 4 (Homo sapiens) (UniProt Q9NPH5). Nature of the experiment: compounds shifting NOX4 Amplex Red fluorescence – cell-based, HEK293-NOX4, tetracycline-induced, NOX inhibitor project, primary screen (AID 1160). The settings on record: HEK293-NOX4, Amplex Red H2O2 fluorescence, 45 min; higher = more signal, called active from +8 up or from −8 down.
Chain of NADPH oxidase 4 (Homo sapiens) (Q9NPH5 whole entry, looked up): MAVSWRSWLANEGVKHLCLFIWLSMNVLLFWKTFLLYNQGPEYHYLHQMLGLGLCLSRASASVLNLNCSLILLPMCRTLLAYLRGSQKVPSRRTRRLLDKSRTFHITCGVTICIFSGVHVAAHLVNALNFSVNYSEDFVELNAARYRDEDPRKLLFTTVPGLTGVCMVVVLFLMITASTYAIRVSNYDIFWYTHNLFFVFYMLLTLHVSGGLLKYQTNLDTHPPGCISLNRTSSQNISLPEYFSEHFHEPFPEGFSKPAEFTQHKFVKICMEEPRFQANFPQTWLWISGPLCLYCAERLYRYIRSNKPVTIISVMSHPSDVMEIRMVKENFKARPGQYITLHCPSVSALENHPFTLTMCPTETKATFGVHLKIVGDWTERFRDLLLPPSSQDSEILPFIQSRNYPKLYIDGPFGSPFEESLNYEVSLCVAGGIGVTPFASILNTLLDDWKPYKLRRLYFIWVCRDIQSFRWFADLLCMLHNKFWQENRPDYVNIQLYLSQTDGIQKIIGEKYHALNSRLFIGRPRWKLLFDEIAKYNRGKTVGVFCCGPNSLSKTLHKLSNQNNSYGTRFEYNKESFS
With `CC1CC/C=C\[C@H]2OC34C=CCN(C(C)C)C(=O)[C@H]3N(CCO)C(=O)[C@@H]4C2C(=O)O1` (stereo partly specified), the z-score is -0.785.
On the same count and under the same terms, under `C=C(/C(=C/C[C@H](OC(=O)c1ccncc1)c1ccc(CO)o1)c1cnc2ccccc2c1)C(C)C` stands 0.0654.
Still for that read-out and setting: for `Cc1ccc(F)cc1S(=O)(=O)N[C@@H]1CCN(Cc2ccc(Br)cc2)C1` the value was -0.846; for `CN1C2C=C(CCCO)C(C3C(=O)N(C(N)=O)C(=O)C32)C1C1CC1` (stereo unspecified), -0.07; for `Cc1ccc(S[C@]2(C(=O)O)CC(=O)N(C3CCCCC3)[C@@H]2c2ccc(CO)cc2I)cc1`, -2.04.
Same read-out and setting: for `COCCOC(=O)N1C(=O)[C@@]2(c3cc(C#CC4(O)CCCCCC4)ccc31)[C@H](C(=O)N1CCc3cc(OC)c(OC)cc3C1)[C@H]1C(=O)O[C@H](c3ccccc3)[C@H](c3ccccc3)N1[C@@H]2c1ccc(OCCO)cc1` the value was 0.614; for `COC(=O)[C@@]1(Cc2ccc(OC)cc2)[C@H]2c3cc(C(=O)N4CCCC4)n(CCc4c[nH]c5ccc(O)cc45)c3C[C@H]2CN1C(=O)c1ccccc1`, -6.51; for `CN(C)C(=O)[C@]1(CCC(=O)OC(C)(C)C)N=C(c2ccc(OCCCO)cc2)O[C@@H]1c1ccccc1CN=[N+]=[N-]`, 2.22.
Regarding `CCOC(=O)C1=CC[C@@H](c2ccccc2)N(S(=O)(=O)c2ccc(C)cc2)[C@H]1c1ccccc1`, the z-score was -0.464.
The same measure, in the same setting: for `NC(=O)[C@H]1[C@@H]2C(=O)O[C@@H](c3ccccc3)[C@@H](c3ccccc3)N2[C@@H](c2ccc(OCCO)cc2)[C@]12C(=O)Nc1ccc(C#CCCO)cc12` the value was 1.03; for `CCCCCCCCCC(O)C1C=CC2C(=O)N(c3ccccc3)C(=O)C2N1Nc1cc(OC)c(OC)c(OC)c1` (stereo unspecified), -4.13; for `COc1cc(OC)c(C(O)C2C=CC3C(=O)N(Cc4ccccc4)C(=O)C3N2n2cnnc2)cc1Br` (stereo unspecified), -1.35.
Turning to `O=C1O[C@@H](c2ccccc2)[C@@H](c2ccccc2)N2[C@@H](c3ccc(OCCO)cc3)[C@]3(C(=O)Nc4ccc(C#CC5=CCCCC5)cc43)[C@@H](C(=O)NC[C@H](O)c3ccccc3)[C@H]12`, the z-score is 0.433.
The same measure, in the same setting: under `CC(C)[Si](C#CCCCC#N)(O[C@H](c1ccccc1)c1cn(Cc2ccccc2)nn1)C(C)C` stands 0.912; under `CC1=C2[C@@H](CCc3ccccc3)OB(O)C[C@@H]2[C@@H]2C(=O)N(C)C(=O)[C@@H]2C1`, 0.234.
`COc1ccc([Si](C)(C)[C@H]2[C@H](CC(=O)N(CCO)Cc3ccccc3)O[C@@]3(C(=O)N(C)c4c(Br)cc(C)cc43)[C@@H]2C)cc1`: the z-score was -0.577.
On the same count and under the same terms, under `C=CC[C@@]1(C(=O)NCCCOC)N=C(c2ccc(OCCCO)cc2)O[C@@H]1c1ccccc1N=[N+]=[N-]` stands -0.66.
Still for that read-out and setting: under `COC(=O)C(CC#Cc1ccc2c(c1)[C@]1(C(=O)N2)[C@H](c2ccc(O)cc2)N2[C@H](c3ccccc3)[C@H](c3ccccc3)OC(=O)[C@H]2[C@@H]1C(=O)NC[C@H](O)c1ccccc1)C(=O)OC` stands 0.318; under `COc1ccc([Si](C)(C)[C@H]2[C@H](CC(=O)N3Cc4ccccc4C[C@H]3CO)O[C@@]3(C(=O)N(Cc4ccc(N5CCOC5=O)cc4)c4ccccc43)[C@@H]2C)cc1`, 0.611; under `COC(=O)c1c(CC[C@@H](CO)NC(=O)N[C@@H](C)Cn2cc(-c3ccccn3)nn2)oc(C(C)=O)c1C(=O)OC`, -2.23.
Turning to `COCC(=C=CC[C@H](O)c1ccc(OCCO)cc1)CCO`, the z-score is 0.57.
On the same count and under the same terms, under `N[C@@H](Cc1ccccc1)C(=O)NCc1cn(Cc2ccccc2)nn1` stands 0.359; under `CCOC(=O)C[C@H]1[C@H](OC(=O)Cc2ccc3c(c2)OCO3)[C@@H](NC(=O)c2ccc3ccccc3n2)c2cc(OCCCO)ccc2N1C(=O)c1ccccc1`, 0.521.
The same measure, in the same setting: under `CC(CO)N1C(=O)[C@]2(C)C3C(=O)OCCC/C=C\[C@H]3OC23C=CCN(c2ccc(Cl)cc2)C(=O)[C@@H]13` (stereo partly specified) stands -0.0121; under `CC(=O)NCCCC[C@@H]1NC(=O)[C@@H]2C[C@H](C(=O)NCCCCCN)[C@H](c3ccc(O)cc3)N2C1=O`, 0.0542; under `COC(=O)[C@@]1(Cc2ccccc2)[C@H]2c3cc(C(=O)N(C)C)n(Cc4ccc(C)o4)c3C[C@H]2CN1C(=O)c1ccccc1`, -2.44.
On the same count and under the same terms, for `CCCC[C@@H](O)C1=C(COc2ccccc2)C[C@H]2C(=O)N(Cc3ccccc3)C(=O)[C@H]2[C@H]1CO` the value was -0.286.
On to `COC(=O)C1(CC(C)C)C=C2C(=C(c3ccccc3)C(=O)C2C)CN1` (stereo unspecified), for which the z-score is -1.48.
Still for that read-out and setting: for `COc1ccc(CCNC(=O)[C@@]2(c3ccc([N+](=O)[O-])cc3)CC(=O)N(C3CCCCC3)[C@@H]2c2ccc(CO)cc2)cc1` the value was 0.479; for `COCCCNC(=O)[C@@]1(Sc2ccc(C)cc2)CC(=O)N(C2Cc3ccccc3C2)[C@@H]1c1ccc(CO)cc1`, -0.107; for `CS(=O)(=O)CCOC(=O)C1=CC(c2ccc(CO)cc2)=CC(C2CC2)N(Cc2sc3ccccc3c2Cl)C=C1C(=O)OCCS(C)(=O)=O` (stereo unspecified), 0.186.
Regarding `C=CCOC(=O)[C@@H]1[C@H]2C(=O)O[C@H](c3ccccc3)[C@H](c3ccccc3)N2[C@H](c2ccc(OCCOC(=O)[C@@H]3C[C@@H]4C(=O)N[C@@H](CCCC[N+](C)(C)C)C(=O)N4[C@@H]3c3ccc(O)cc3)cc2)[C@@]12C(=O)Nc1ccc(I)cc12`, the z-score was 0.0539.
With `OCCCC1=CC(c2ccc(CN3CCCC3)cc2)N(Cc2cc3c(cc2Br)OCO3)CC1` (stereo unspecified), the z-score was -1.21.
The same measure, in the same setting: for `CC(c1ccccc1)C(O)C1C=CC2C(=O)N(C)C(=O)C2N1Nc1ccccc1` (stereo unspecified) the value was -3.77.
Same read-out and setting: for `CC(C)N1C(=O)C[C@@](C(=O)O)(c2ccc([N+](=O)[O-])cc2)[C@H]1c1ccc(CO)cc1` the value was 0.251; for `CCCC#C[Si](O[C@H](CC)c1cn([C@H](C)c2ccccc2)nn1)(C(C)C)C(C)C`, 0.00728.

These data come from PubChem BioAssay.
